From the supplement of paper PMC11018630
Where a name gives a salt, the structure may show the parent alone. ± gives the standard deviation of the averaged measurements.

These compounds were tested on RDEB dermal fibroblasts EB119 (assay: day of extracellular matrix detachment from plate (days); higher = delayed detachment (less fibrotic matrix)). Details: compound concentration: 10 uM.

Compared with `CCN(C)C(=O)Oc1cccc([C@H](C)N(C)C)c1` [Rivastigmine], `Cc1ccc(-n2nccn2)c(C(=O)N2CCN(c3nc4cc(Cl)ccc4o3)CC[C@H]2C)c1` [Suvorexant (MK-4305)] is lower in “day of extracellular matrix detachment from plate” value: 30.3 ± 2.9 for the first, 25 for the second.

For `N=C(N)NN` [Aminoguanidine (hydrochloride)], the “day of extracellular matrix detachment from plate” value was 26.3 ± 1.1.
